This passage reports log2 fold change results from the supplement of paper PMC10849652.

About 8,800 targets were measured; listed, in parts, are those with a hit and a random draw of the rest. About 0.5% of all pairs of compound and target were hits.

Sequence of UniProt O00425 (O00425 whole entry, looked up): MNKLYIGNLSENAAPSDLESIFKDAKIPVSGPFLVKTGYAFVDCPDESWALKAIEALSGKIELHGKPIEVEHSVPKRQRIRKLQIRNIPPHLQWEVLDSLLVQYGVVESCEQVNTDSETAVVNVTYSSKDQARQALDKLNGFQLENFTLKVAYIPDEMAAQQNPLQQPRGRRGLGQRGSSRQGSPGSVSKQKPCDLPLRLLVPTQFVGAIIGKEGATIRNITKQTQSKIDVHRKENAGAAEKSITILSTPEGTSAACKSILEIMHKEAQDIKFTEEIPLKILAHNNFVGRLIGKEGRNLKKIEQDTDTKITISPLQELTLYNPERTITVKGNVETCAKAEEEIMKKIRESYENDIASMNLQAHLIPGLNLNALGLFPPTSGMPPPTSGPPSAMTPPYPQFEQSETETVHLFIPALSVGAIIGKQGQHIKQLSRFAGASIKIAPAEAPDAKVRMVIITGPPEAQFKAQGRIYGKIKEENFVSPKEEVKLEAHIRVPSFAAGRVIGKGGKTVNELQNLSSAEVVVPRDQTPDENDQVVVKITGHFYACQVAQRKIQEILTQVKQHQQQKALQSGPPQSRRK
Sequence of UniProt P62873 (P62873 whole entry, looked up): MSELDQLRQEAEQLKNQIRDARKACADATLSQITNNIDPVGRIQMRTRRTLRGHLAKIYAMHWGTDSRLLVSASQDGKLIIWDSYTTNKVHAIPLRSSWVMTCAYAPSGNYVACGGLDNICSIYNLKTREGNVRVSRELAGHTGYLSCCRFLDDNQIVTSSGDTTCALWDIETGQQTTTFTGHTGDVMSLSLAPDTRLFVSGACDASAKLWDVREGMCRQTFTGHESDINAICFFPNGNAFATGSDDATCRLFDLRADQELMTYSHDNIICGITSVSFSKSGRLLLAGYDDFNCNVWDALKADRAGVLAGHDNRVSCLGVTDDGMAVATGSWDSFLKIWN
Sequence of UniProt Q99714 (Q99714 whole entry, looked up): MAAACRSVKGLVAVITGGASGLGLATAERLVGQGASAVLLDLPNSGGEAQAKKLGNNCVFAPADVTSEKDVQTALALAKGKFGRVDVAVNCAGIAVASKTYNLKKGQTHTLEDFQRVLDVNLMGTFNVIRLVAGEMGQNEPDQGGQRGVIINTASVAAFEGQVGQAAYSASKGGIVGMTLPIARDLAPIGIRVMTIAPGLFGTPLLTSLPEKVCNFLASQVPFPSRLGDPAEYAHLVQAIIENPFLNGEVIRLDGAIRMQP
Sequence of UniProt Q7Z5Y7 (Q7Z5Y7 whole entry, looked up): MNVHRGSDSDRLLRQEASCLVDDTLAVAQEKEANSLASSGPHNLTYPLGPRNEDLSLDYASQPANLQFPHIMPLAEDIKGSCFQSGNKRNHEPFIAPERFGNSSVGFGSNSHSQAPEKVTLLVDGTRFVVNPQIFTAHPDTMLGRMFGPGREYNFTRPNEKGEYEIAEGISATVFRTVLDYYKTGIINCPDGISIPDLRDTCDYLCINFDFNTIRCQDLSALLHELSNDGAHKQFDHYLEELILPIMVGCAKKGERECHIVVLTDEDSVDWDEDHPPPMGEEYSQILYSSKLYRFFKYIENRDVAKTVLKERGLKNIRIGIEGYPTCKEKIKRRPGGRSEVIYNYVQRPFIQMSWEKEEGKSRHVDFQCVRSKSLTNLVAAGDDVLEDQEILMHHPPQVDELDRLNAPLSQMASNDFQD
Sequence of UniProt Q96A47 (Q96A47 whole entry, looked up): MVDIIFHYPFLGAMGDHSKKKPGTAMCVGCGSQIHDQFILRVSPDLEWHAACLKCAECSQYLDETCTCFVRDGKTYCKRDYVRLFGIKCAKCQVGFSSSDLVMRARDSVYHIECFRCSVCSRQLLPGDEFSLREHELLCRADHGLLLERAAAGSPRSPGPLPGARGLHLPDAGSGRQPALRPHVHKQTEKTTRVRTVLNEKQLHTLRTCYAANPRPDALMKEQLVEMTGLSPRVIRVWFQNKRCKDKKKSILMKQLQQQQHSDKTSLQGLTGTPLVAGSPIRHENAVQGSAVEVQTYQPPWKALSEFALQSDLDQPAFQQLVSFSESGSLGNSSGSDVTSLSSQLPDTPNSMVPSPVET
Sequence of UniProt Q9BUE6 (Q9BUE6 whole entry, looked up): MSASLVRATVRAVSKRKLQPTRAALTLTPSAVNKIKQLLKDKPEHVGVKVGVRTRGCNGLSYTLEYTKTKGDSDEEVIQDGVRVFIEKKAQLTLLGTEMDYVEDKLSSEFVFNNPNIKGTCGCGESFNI
Sequence of UniProt O60547 (O60547 whole entry, looked up): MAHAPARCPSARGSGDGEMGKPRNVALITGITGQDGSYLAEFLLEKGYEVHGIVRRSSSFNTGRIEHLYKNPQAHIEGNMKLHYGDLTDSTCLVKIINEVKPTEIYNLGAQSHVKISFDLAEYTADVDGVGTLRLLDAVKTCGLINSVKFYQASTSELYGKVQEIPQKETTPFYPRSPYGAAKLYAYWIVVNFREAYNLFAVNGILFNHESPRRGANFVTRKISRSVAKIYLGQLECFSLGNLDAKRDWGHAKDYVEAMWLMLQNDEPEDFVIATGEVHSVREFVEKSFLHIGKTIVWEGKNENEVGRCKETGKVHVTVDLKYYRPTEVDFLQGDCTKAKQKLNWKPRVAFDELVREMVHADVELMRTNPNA
Sequence of UniProt Q6ICG6 (Q6ICG6 whole entry, looked up): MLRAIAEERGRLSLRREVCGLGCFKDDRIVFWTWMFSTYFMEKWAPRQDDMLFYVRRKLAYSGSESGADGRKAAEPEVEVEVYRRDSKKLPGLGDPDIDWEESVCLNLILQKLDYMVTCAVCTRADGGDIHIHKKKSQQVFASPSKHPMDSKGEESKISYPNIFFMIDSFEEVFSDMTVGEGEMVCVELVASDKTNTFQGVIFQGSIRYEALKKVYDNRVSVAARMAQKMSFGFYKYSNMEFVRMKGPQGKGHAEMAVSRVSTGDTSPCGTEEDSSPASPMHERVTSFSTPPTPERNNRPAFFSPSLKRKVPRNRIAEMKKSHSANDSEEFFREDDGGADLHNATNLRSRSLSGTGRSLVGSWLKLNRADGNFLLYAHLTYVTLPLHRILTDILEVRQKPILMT
Sequence of UniProt P22692 (P22692 whole entry, looked up): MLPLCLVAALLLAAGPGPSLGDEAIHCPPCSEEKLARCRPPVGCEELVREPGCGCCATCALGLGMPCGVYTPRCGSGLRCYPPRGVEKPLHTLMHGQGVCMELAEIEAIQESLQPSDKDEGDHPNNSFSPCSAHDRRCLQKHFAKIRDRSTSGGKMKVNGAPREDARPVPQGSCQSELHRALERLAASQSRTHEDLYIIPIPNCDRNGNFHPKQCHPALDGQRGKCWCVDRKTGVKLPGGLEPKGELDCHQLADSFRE
Sequence of UniProt P09211 (P09211 whole entry, looked up): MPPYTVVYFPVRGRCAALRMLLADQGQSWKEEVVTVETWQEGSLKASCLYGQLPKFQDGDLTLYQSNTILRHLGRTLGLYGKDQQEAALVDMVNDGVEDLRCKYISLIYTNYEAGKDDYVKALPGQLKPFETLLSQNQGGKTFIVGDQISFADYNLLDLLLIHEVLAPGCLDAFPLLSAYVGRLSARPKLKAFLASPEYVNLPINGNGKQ
Sequence of UniProt P52333 (P52333 whole entry, looked up): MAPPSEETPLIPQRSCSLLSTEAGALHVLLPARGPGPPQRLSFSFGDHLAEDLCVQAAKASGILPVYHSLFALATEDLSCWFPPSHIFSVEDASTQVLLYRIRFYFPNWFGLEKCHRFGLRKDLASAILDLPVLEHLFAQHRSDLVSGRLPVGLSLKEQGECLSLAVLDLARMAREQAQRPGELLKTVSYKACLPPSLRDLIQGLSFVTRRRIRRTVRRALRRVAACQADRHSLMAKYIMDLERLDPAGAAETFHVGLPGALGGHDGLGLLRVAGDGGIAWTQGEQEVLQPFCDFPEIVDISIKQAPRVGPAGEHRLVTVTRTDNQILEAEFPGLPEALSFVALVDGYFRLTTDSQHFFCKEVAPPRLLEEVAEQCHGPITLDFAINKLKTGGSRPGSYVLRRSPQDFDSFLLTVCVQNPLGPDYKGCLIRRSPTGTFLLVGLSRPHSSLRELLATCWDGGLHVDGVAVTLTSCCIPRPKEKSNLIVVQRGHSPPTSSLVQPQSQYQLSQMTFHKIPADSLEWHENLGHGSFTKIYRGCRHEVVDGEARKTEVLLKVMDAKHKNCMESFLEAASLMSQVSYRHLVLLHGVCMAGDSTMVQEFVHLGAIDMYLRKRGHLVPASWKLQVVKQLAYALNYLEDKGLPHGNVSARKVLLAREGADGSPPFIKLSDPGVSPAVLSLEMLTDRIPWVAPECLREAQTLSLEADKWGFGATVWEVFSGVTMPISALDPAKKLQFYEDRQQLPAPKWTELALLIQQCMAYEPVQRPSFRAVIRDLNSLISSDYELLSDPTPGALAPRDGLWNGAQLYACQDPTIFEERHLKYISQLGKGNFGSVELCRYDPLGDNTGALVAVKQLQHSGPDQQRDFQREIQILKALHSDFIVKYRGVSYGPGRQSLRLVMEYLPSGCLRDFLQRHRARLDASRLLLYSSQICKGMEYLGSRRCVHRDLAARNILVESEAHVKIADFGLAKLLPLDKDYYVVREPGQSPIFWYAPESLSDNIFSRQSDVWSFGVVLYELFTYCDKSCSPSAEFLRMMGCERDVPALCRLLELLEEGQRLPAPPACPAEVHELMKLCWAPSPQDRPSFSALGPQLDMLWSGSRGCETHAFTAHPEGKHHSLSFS
Sequence of UniProt Q9HAV0 (Q9HAV0 whole entry, looked up): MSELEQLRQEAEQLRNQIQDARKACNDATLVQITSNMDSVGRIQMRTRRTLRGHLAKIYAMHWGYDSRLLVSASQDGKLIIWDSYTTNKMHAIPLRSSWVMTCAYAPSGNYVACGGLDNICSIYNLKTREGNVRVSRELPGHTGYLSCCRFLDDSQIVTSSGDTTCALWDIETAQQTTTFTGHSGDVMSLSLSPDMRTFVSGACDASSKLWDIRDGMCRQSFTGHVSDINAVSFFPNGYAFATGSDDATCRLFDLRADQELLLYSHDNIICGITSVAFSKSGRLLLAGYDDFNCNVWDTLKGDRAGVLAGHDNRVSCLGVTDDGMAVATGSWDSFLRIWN
Sequence of UniProt P17096 (P17096 whole entry, looked up): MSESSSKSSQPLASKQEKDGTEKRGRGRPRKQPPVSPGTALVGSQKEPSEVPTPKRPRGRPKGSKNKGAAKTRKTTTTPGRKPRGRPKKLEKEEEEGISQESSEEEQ

Compound in the first assay: C1=CC=C(C=C1)[C@H](COC2=CC3=C(C=C2)NC(=O)N3)NC(=O)C4=CC=CN(C4=O)CC5=CC(=C(C=C5)F)F
The assay can be described thus: log2 fold change, soluble protein after heating vs DMSO (PISA); higher = thermal stabilisation; K562 lysate, 10 uM; active = over 0.2 and 3.5 SD of the protein, either way, in both replicates (recomputed). A digest of the protocol: (§1)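 Log-two fold change in thermal stability relative to solvent controls is reported from duplicates. For each sample, crude K562 extract from dounce-homogenised pellets in PBS pH 7.4 with 1 mM MgCl2, at 1 mg/mL protein, was treated with 10 μM compound for 30 min. Aliquots heated for 3 min across 48°C-58°C were pooled, brought to 0.5% NP-40 at 4°C and cleared at 21,000xg for 90 min. The supernatant was quantified by TMTpro 16plex LC-MS/MS with channel sums equalised.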
For the target JAK3 (UniProt P52333), the log2 fold change was 0.031 (inactive).

Take GNB4 (UniProt Q9HAV0): the log2 fold change is 0.162 (inactive).

As to INTS3 (UniProt Q68E01), the log2 fold change was 0.017 (inactive).

On to ISCA1 isoform 2 (UniProt Q9BUE6), for which the log2 fold change is 0.005 (inactive).

For HSPBAP1 (UniProt Q96EW2), the log2 fold change was 0.069 (inactive).

For the target HSPA8 (UniProt E9PN89), the log2 fold change is 0.003 (inactive).

Regarding IRS2 (UniProt Q9Y4H2), the log2 fold change was -0.091 (inactive).

In the case of KIAA0930 isoform 2 (UniProt Q6ICG6), the log2 fold change is 0.3 (inactive).

In the case of GSTP1 (UniProt P09211), the log2 fold change was -0.018 (inactive).

As for GMDS (UniProt O60547), the log2 fold change was -0.003 (inactive).

Take GIPC3 (UniProt Q8TF64): the log2 fold change was -0.002 (inactive).

In the case of GYPA, A0A2R8Y7F9, the log2 fold change was -0.088 (inactive).

IGF2BP3 (UniProt O00425): the log2 fold change is -0.02 (inactive).

In the case of HOMER3 (UniProt Q9NSC5), the log2 fold change is 0.072 (inactive).

Consider HNRNPUL1 (UniProt M0R247), for which the log2 fold change is 0.059 (inactive).

On to KCTD20 (UniProt Q7Z5Y7), for which the log2 fold change was -0.031 (inactive).

Consider H3-3A (UniProt P84243), for which the log2 fold change was 0.059 (inactive).

For the target GNB1 (UniProt P62873), the log2 fold change is 0.042 (inactive).

GRK6 isoform 2 (UniProt P43250): the log2 fold change is 0.086 (inactive).

Regarding HSD17B10 (UniProt Q99714), the log2 fold change is -0.006 (inactive).

Consider ISL2 (UniProt Q96A47), for which the log2 fold change was 0.038 (inactive).

For IMPDH2 (UniProt H0Y4R1), the log2 fold change is -0.048 (inactive).

IGFBP4 (UniProt P22692): the log2 fold change was 0.135 (inactive).

Compound in the next assay: CC1=C(SC2=C1C(=N[C@H](C3=NN=C(N32)C)CC(=O)N)C4=CC=C(C=C4)Cl)C
The description is as above. In short, it runs like this:
as §1
For JAK3 (UniProt P52333), the log2 fold change is -0.051 (inactive).

Take GNB4 (UniProt Q9HAV0): the log2 fold change is -0.074 (inactive).

Consider INTS3 (UniProt Q68E01), for which the log2 fold change is 0.063 (inactive).

On to ISCA1 isoform 2 (UniProt Q9BUE6), for which the log2 fold change is -0.03 (inactive).

With HSPBAP1 (UniProt Q96EW2), the log2 fold change was -0.022 (inactive).

As to HSPA8 (UniProt E9PN89), the log2 fold change was 0.044 (inactive).

For the target IRS2 (UniProt Q9Y4H2), the log2 fold change was 0.246 (inactive).

Turning to KIAA0930 isoform 2 (UniProt Q6ICG6), the log2 fold change was -0.034 (inactive).

As to GSTP1 (UniProt P09211), the log2 fold change was 0.004 (inactive).

Consider GMDS (UniProt O60547), for which the log2 fold change was -0.014 (inactive).

Consider GIPC3 (UniProt Q8TF64), for which the log2 fold change is 0.042 (inactive).

Take GYPA, A0A2R8Y7F9: the log2 fold change was -0.151 (inactive).

For IGF2BP3 (UniProt O00425), the log2 fold change is 0.005 (inactive).

Take HOMER3 (UniProt Q9NSC5): the log2 fold change was -0.276 (inactive).

Turning to HNRNPUL1 (UniProt M0R247), the log2 fold change is -0.014 (inactive).

In the case of KCTD20 (UniProt Q7Z5Y7), the log2 fold change was -0.011 (inactive).

In the case of H3-3A (UniProt P84243), the log2 fold change was 0.016 (inactive).

In the case of GNB1 (UniProt P62873), the log2 fold change was -0.051 (inactive).

Consider GRK6 isoform 2 (UniProt P43250), for which the log2 fold change was -0.034 (inactive).

As to HSD17B10 (UniProt Q99714), the log2 fold change was 0.062 (inactive).

On to ISL2 (UniProt Q96A47), for which the log2 fold change was 0.058 (inactive).

For IMPDH2 (UniProt H0Y4R1), the log2 fold change was 0 (inactive).

As for IGFBP4 (UniProt P22692), the log2 fold change is -0.099 (inactive).

Compound in the next assay: CC1=C2C(=CC=C1)N=C(N(C2=O)C3=CC=CC=C3C)CN4C=NC5=C(N=CN=C54)N
The description is as above. In short, it runs like this: as §1
For the target IPP (UniProt Q9Y573), the log2 fold change was -0.009 (inactive).

In the case of JAK3 (UniProt P52333), the log2 fold change was -0.129 (inactive).

As to HECW2 (UniProt Q9P2P5), the log2 fold change was -0.048 (inactive).

Regarding INTS3 (UniProt Q68E01), the log2 fold change was -0.043 (inactive).

As to ISCA1 isoform 2 (UniProt Q9BUE6), the log2 fold change was 0.016 (inactive).

In the case of HNRNPM (UniProt M0R019), the log2 fold change was -0.116 (inactive).

For KATNBL1 (UniProt Q9H079), the log2 fold change was -0.111 (inactive).

As to KIAA0930 isoform 2 (UniProt Q6ICG6), the log2 fold change is -0.051 (inactive).

Turning to GORASP1 (UniProt Q9BQQ3), the log2 fold change is -0.049 (inactive).

Turning to GSTP1 (UniProt P09211), the log2 fold change was -0.003 (inactive).

Take ITGB1BP2 (UniProt Q9UKP3): the log2 fold change was 0.116 (inactive).

Regarding GMDS (UniProt O60547), the log2 fold change was 0.042 (inactive).

With IGF2BP3 (UniProt O00425), the log2 fold change is 0.009 (inactive).

For the target GTPBP6 (UniProt O43824), the log2 fold change was 0.385 (inactive).

For the target KCTD20 (UniProt Q7Z5Y7), the log2 fold change was 0.097 (inactive).

As for H3-3A (UniProt P84243), the log2 fold change was 0.024 (inactive).

Consider GNB1 (UniProt P62873), for which the log2 fold change was -0.038 (inactive).

With GPN2 (UniProt Q9H9Y4), the log2 fold change is 0.07 (inactive).

Regarding GRK6 isoform 2 (UniProt P43250), the log2 fold change is -0.135 (inactive).

As for HSD17B10 (UniProt Q99714), the log2 fold change is 0.03 (inactive).

Take IMPDH2 (UniProt H0Y4R1): the log2 fold change is -0.077 (inactive).

HYDIN (UniProt Q4G0P3): the log2 fold change is -0.069 (inactive).

Compound in the next assay: Cc1sc2c(c1C)C(c1ccc(Cl)cc1)=N[C@@H](CC(=O)OC(C)(C)C)c1nnc(C)n1-2
Described as above. A digest of the protocol: as §1
With IPP (UniProt Q9Y573), the log2 fold change is -0.099 (inactive).

Consider HECW2 (UniProt Q9P2P5), for which the log2 fold change was -0.093 (inactive).

As to GNB4 (UniProt Q9HAV0), the log2 fold change was 0.031 (inactive).

Turning to ITPR2 (UniProt Q14571), the log2 fold change was -0.171 (inactive).

In the case of INTS3 (UniProt Q68E01), the log2 fold change was -0.06 (inactive).

Take ISCA1 isoform 2 (UniProt Q9BUE6): the log2 fold change was -0.021 (inactive).

On to HSPBAP1 (UniProt Q96EW2), for which the log2 fold change was 0.065 (inactive).

In the case of HSPA8 (UniProt E9PN89), the log2 fold change is -0.219 (inactive).

Consider ITPRIP (UniProt Q8IWB1), for which the log2 fold change is 0.054 (inactive).

Regarding KATNBL1 (UniProt Q9H079), the log2 fold change is -0.012 (inactive).

Regarding IRS2 (UniProt Q9Y4H2), the log2 fold change was -0.129 (inactive).

Take KIAA0930 isoform 2 (UniProt Q6ICG6): the log2 fold change was 0.07 (inactive).

For GORASP1 (UniProt Q9BQQ3), the log2 fold change was -0.031 (inactive).

Regarding GSTP1 (UniProt P09211), the log2 fold change was -0.017 (inactive).

Take ITGB1BP2 (UniProt Q9UKP3): the log2 fold change is 0.083 (inactive).

With GMDS (UniProt O60547), the log2 fold change was 0.033 (inactive).

For the target GIPC3 (UniProt Q8TF64), the log2 fold change is 0.013 (inactive).

Turning to IGF2BP3 (UniProt O00425), the log2 fold change was 0.035 (inactive).

As for GTPBP6 (UniProt O43824), the log2 fold change is -0.439 (inactive).

As for HMGA1 isoform 2 (UniProt P17096), the log2 fold change was 0.055 (inactive).

For the target KCTD20 (UniProt Q7Z5Y7), the log2 fold change was -0.009 (inactive).

In the case of GNB1 (UniProt P62873), the log2 fold change was 0.069 (inactive).

Consider GPN2 (UniProt Q9H9Y4), for which the log2 fold change was 0.057 (inactive).

For GRK6 isoform 2 (UniProt P43250), the log2 fold change is 0.084 (inactive).

On to HSD17B10 (UniProt Q99714), for which the log2 fold change was 0.022 (inactive).

Consider ISL2 (UniProt Q96A47), for which the log2 fold change is -0.063 (inactive).

For the target IMPDH2 (UniProt H0Y4R1), the log2 fold change is -0.018 (inactive).

Turning to GPLD1 (UniProt P80108), the log2 fold change is 0.209 (inactive).

Regarding HYDIN (UniProt Q4G0P3), the log2 fold change is -0.078 (inactive).

As for IGFBP4 (UniProt P22692), the log2 fold change was -0.032 (inactive).
